The record followed here is publication PMC5540273 (PLoS ONE, 2017).
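Also: KINOMEscan kinase panel screen.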

In the assay the test system is ULK1. Particulars: concentration: 1 μM, replicates: in singlicate; n = 1.
Turning to `Cl.c1ccc(Cn2cnc3cc(Nc4ncnc5ccccc45)ccc32)cc1` [GW272142], the “%Inh” value came out at 7%.

With `O=C(Nc1ccc2c(c1)OCO2)NC1CCN(c2ccnc(NCc3ccc(F)cc3)n2)CC1` [GSK1379859], the “%Inh” value is listed as 12%.

Consider `CCn1c(-c2ccoc2)nc2cnccc21` [SB-733887], for which the “%Inh” value was 29%.

Regarding `COc1cc2nccc(Nc3ccc(OCc4ccc(NC(C)=O)cc4)cc3)c2cc1OC.Cl` [GW440135], the “%Inh” value was 0%.

On to `CCC(=O)c1c(-c2ccccc2)c2cc(Cl)ccc2c(=O)n1Cc1cc(S(C)(=O)=O)n(CC(F)F)n1`, for which the “%Inh” value was 0%.

For `Nc1nc(-c2ccccc2F)c(-c2ccnc3ccccc23)s1` [GW560459], the “%Inh” value was found to be 0%.

In the case of `COc1ccc(-c2coc3ccc(-c4nnc(SCc5cccc(C#N)c5)o4)cc23)cc1`, the “%Inh” value was 0%.

Turning to `CCn1c(-c2nonc2N)nc2ccccc21` [SB-693162/GW549034], the “%Inh” value stood at 40%.

On to `Nc1ncnc2c1ncn2-c1cccc(F)c1` [SKF-97560], for which the “%Inh” value amounted to 7%.

With `COc1cc2ncn(-c3cc(OCc4ccc(S(C)(=O)=O)cc4)c(C(N)=O)s3)c2cc1OC` [GW869979], the “%Inh” value is recorded as 6%.

Regarding `Cc1c(Cn2c(C)nn3c(=O)cc(N4CCO[C@H](C)C4)nc23)cccc1C(F)(F)F` [GSK2373690], the “%Inh” value is reported as 14%.

For the compound `COC(=O)c1c(-c2ccccc2)c2cc(Br)ccc2c(=O)n1Cc1ccc(S(C)(=O)=O)cc1`, the “%Inh” value is reported as 0%.

`COc1cc2ncn(-c3cc(OCc4ccncc4Br)c(C(N)=O)s3)c2cc1OC` [GW854278]: the “%Inh” value was found to be 2%.
